Data reported in article PMC10668032, “Altered binding affinity of SIX1-Q177R correlates with enhanced WNT5A and WNT pathway effector expression in Wilms tumor”.
Over roughly 33,000 sequences, “e-score” has its median near -0.05; the highest 2% begin near 0.38. Many of the other results were omitted from the sample, so the highest values are more common in it than they were.

Target: T1, SIX1-Q177R homeodomain (human, UniProt Q15475 108-198, Q177R)
T1 sequence: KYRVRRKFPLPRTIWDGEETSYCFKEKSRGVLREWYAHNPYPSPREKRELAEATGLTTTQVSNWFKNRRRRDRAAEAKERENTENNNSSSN
Experiment: universal protein binding microarray; Universal all-10-mer PBM (8x60K, AMADID 030236), 300 nM GST-tagged protein, Alexa Fluor 488 anti-GST; buffer, salt, pH and temperature not stated (as in Berger); high values mean tight binding
Conditions: protein: ivt; tags: N-terminal GST; dsDNA, one strand shown
How it was run: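 Binding was expressed as 8-mer E-scores calculated with the Universal PBM Analysis Suite. The GST-tagged homeodomains, made by in vitro transcription/translation, were applied in duplicate at 300 nM final concentration to universal 'all 10-mer' protein binding microarrays (8×60K format).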

Sequence | binding signal
ACTCGGGC | 0.161 ± 0.036 E-score
AACACTGA | 0.35 ± 0.0172 E-score
GAACACTA | 0.356 ± 0.0123 E-score
CTCTACAC | 0.391 ± 0.0122 E-score
CAGCACCA | 0.182 ± 0.0218 E-score
TACACCGA | 0.4853 ± 0.00441 E-score
GCCGGGTA | 0.197 ± 0.033 E-score
CGGGTGTC | 0.487 ± 0.00672 E-score
ACCCCGCG | 0.254 ± 0.0276 E-score
ACCCGATA | 0.237 ± 0.00872 E-score
ACCAGAAT | 0.161 ± 0.0505 E-score
AGGTACTA | 0.1967 ± 0.000601 E-score
CTAACACA | 0.209 ± 0.00581 E-score
CACCGAGA | 0.276 ± 0.0313 E-score
GGTGTGAC | 0.435 ± 0.0199 E-score
CCCGGGTC | 0.335 ± 0.0417 E-score
CACGACCA | 0.227 ± 0.0193 E-score
ACACCTCG | 0.453 ± 0.00735 E-score
ACCCGTAA | 0.264 ± 0.0395 E-score
GTACACCA | 0.4849 ± 0.00112 E-score
CCCAACAA | 0.199 ± 0.00812 E-score
GTGGGGTA | 0.278 ± 0.0225 E-score

Sequence | binding signal
CCACCCGG | 0.201 ± 0.0191 E-score
GGTCCGGA | 0.161 ± 0.0425 E-score
GTGTGGCA | 0.246 ± 0.0251 E-score
GCTGTGGA | 0.17 ± 0.0188 E-score
ACACCCAT | 0.458 ± 0.00543 E-score
GTGTGAAA | 0.356 ± 0.00667 E-score
GGATCTGA | 0.194 ± 0.0532 E-score
ACACCTAA | 0.4446 ± 0.00441 E-score
AGTCAGAG | 0.156 ± 0.0606 E-score
CCGTGTCA | 0.465 ± 0.00781 E-score
GGGGTAGA | 0.194 ± 0.0142 E-score
ATCAGGTG | 0.224 ± 0.00902 E-score
CCGGTACA | 0.224 ± 0.00738 E-score
CACCTCCG | 0.344 ± 0.00638 E-score
ACGTGTCG | 0.383 ± 0.00518 E-score
AAACACTC | 0.321 ± 0.0305 E-score
GTGTACAC | 0.4741 ± 0.00152 E-score
ACATTCGG | 0.311 ± 0.0104 E-score
CTATTTAC | 0.1742 ± 0.000191 E-score
GATACTGC | 0.158 ± 0.0138 E-score
ATACACGA | 0.38 ± 0.00658 E-score
CTATACAC | 0.379 ± 0.0172 E-score

Sequence | binding signal
ATTACACG | 0.435 ± 0.0178 E-score
CCTGACCC | 0.159 ± 0.0403 E-score
CACCTGCG | 0.26 ± 0.0138 E-score
ATGGGATC | 0.185 ± 0.00496 E-score
TAACGCCA | 0.16 ± 0.00152 E-score
CTAAAACA | 0.211 ± 0.0343 E-score
ACACCACG | 0.4775 ± 0.00181 E-score
AACACGCT | 0.379 ± 0.00919 E-score
GACTCCAC | 0.211 ± 0.00527 E-score
ACCCCACG | 0.267 ± 0.00597 E-score
GGTGCACC | 0.353 ± 0.00627 E-score
GTGTATCA | 0.392 ± 0.0104 E-score
CGGAGTGA | 0.216 ± 0.008 E-score
CGGGTAAA | 0.194 ± 0.0165 E-score
GAGTGTGA | 0.29 ± 0.0218 E-score
CACCTCAC | 0.354 ± 0.0133 E-score
CGTGACCC | 0.211 ± 0.0247 E-score
CACGCTAC | 0.242 ± 0.0124 E-score
CGATGTAC | 0.254 ± 0.0159 E-score
AAACACCT | 0.419 ± 0.00791 E-score
CACGCAAC | 0.227 ± 0.0168 E-score
ACCGAGTG | 0.363 ± 0.0115 E-score

Sequence | binding signal
ACACGTAG | 0.325 ± 0.012 E-score
GTGGGTCA | 0.166 ± 0.0309 E-score
CGGGTTAC | 0.159 ± 0.0432 E-score
AATACCCC | 0.185 ± 0.00616 E-score
AGGGCGTG | 0.169 ± 0.0301 E-score
AGTGTCTA | 0.3723 ± 0.00362 E-score
ATCGAGGG | 0.167 ± 0.00486 E-score
CGACCCCA | 0.233 ± 0.0324 E-score
CCTGAACA | 0.254 ± 0.00385 E-score
CAGAGGGG | 0.193 ± 0.0159 E-score
CCCCCGCA | 0.218 ± 0.0293 E-score
AATGGGGT | 0.246 ± 0.0257 E-score
GGGGTAAC | 0.293 ± 0.0173 E-score
CACACAGG | 0.182 ± 0.0584 E-score
CCGGGTCG | 0.248 ± 0.0288 E-score
AACACGGG | 0.432 ± 0.00733 E-score
CGTCACAC | 0.288 ± 0.0273 E-score
TATTGACA | 0.194 ± 0.0479 E-score
ACCCCAAT | 0.266 ± 0.0184 E-score
CGCCACAC | 0.314 ± 0.0118 E-score
